Results as given in PubChem BioAssay AID624309 (Sanford-Burnham Center for Chemical Genomics, 2012).
About 260 (13%) of roughly 2,000 compounds were called active. Cut-off read from the data, not from the text of the source: active = inhibition mostly above about 42% (no sharp cut-off); inactive = mostly below about 42%. The list is a sample of the results.

system: Nicotinate mononucleotide adenylyltransferase NadD (Staphylococcus aureus N315); experiment: S. aureus NadD enzyme activity blockers – biochemical, colorimetric, single concentration, confirmation (AID 624309); details: purified S. aureus NadD, colorimetric enzyme assay; at 20 µM; active compounds read high

Compound | inhibition
O=C(COc1ccc(/C=N/NC(=O)c2ccc(O)cc2)cc1)Nc1ccc([N+](=O)[O-])cc1 | 15.9% (inactive)
N#CCC(=O)Nc1ccc(C(=O)OCC(=O)Nc2sc3c(c2C#N)CCCC3)cc1 | 24.8% (inactive)
CCOC(=O)C1=C(C)Nc2sc(C(=O)c3ccc(Br)cc3)c(N)c2C1c1ccc(C(=O)OC)cc1 (stereo unspecified) | 8.7% (inactive)
O=C(COc1ccc([N+](=O)[O-])cc1)Nc1ccc(N2CCCC2)cc1 | -0.14% (inactive)
Cc1ccc(-c2cc(C(=O)N/N=C/C=C/c3ccco3)c3ccccc3n2)cc1C | 4.81% (inactive)
COc1ccc(-n2c(SCC(=O)Nc3sc4c(c3C#N)CCCC4)nnc2-c2ccc(O)cc2)cc1 | 6.59% (inactive)
CCOc1ccc(NC(=O)c2ccc(NC(=O)COC(=O)c3ccc(NC(=O)CC#N)cc3)cc2)cc1 | 15.8% (inactive)
Cc1cccc(NC(=O)c2sc3nc4c(c(-c5ccco5)c3c2N)CCC4)c1 | 21.1% (inactive)
Cc1ccc(-n2c(SCC(=O)N/N=C/C=C/c3ccccc3[N+](=O)[O-])nc3ccccc3c2=O)cc1 | 3.65% (inactive)
NS(=O)(=O)c1ccc(NC(=O)COC(=O)c2c3c(nc4ccccc24)/C(=C\c2ccc4c(c2)OCO4)CCC3)cc1 | 74.4% (active)
NC(=O)c1ccc(NC(=O)COC(=O)c2c3c(nc4ccccc24)/C(=C\c2ccc4c(c2)OCO4)CCC3)cc1 | 45.2% (inactive)
S=c1[nH]nc(Nc2ccccc2)s1 | 45.2% (inactive)
Cc1ccc(Nc2nc(-c3sc(NC(=O)c4ccccc4)nc3C)cs2)cc1 | 38.5% (inactive)
O=C(Nc1nnc(-c2ccccc2)o1)c1cc(-c2cccs2)nc2ccccc12 | 55.5% (active)
CCOc1cc(/C=C2/N=C(c3ccc(C(C)(C)C)cc3)OC2=O)cc(Cl)c1OS(C)(=O)=O | 11.4% (inactive)
CS(=O)(=O)c1sc2nc(-c3ccccc3)cc(-c3ccccc3)c2c1N | 1.76% (inactive)

Compound | inhibition
O=C(COC(=O)c1ccc(Oc2ccccc2)cc1)Nc1nnc(-c2ccccc2)o1 | 72.6% (active)
NC(CSC(c1ccccc1)(c1ccccc1)c1ccc(-c2ccccc2)cc1)C(=O)O (stereo unspecified) | 54.7% (active)
O=C(NC(Cc1c[nH]c2ccccc12)C(=O)N/N=C/c1ccc(Br)cc1)c1cccs1 (stereo unspecified) | 25.7% (inactive)
COc1ccc(-c2nc3cnccn3c2NC2CCCCC2)cc1-c1cccc(Cl)c1 | 18.8% (inactive)
Cc1ccc(C(=O)NNC(=O)c2cc3cc4ccccc4nc3s2)cc1 | 65.5% (active)
CC(=O)Nc1ccc(C(=O)Nc2nc(-c3cc(C)n(Cc4ccccc4)c3C)cs2)cc1 | 14.3% (inactive)
S=c1[nH]nc(-c2cccs2)n1/N=C/c1cn(-c2ccccc2)nc1-c1ccc(Cl)cc1 | 6.28% (inactive)
NC(c1csc(NC(=O)Nc2ccccc2Oc2ccccc2)n1)c1ccccc1Cl (stereo unspecified) | 25.9% (inactive)
O=C(Nc1cccc(-c2nc3ccccc3[nH]2)c1)c1ccc(C(=O)Nc2cccc(-c3nc4ccccc4[nH]3)c2)cc1 | 34.9% (inactive)
CC(C)c1ccc2c(c1)c(SC(C)(C)C)c(CC(C)(C)C(=O)O)n2Cc1ccc(Cl)cc1 | 28.1% (inactive)
COc1ccc(NC(=O)/C(C#N)=C\c2cc(OC)c(OCc3ccc(C(=O)O)cc3)cc2Br)cc1 | 11% (inactive)
COc1cccc(OCc2cc(/C=N/NC(=O)c3nc(Cl)c(Cl)c(N)c3Cl)ccc2OC)c1 | 25.3% (inactive)
O=C(Cc1csc(Nc2nc(=S)[nH]c3ccccc23)n1)NCCCN1CCN(c2cccc(Cl)c2)CC1 | 33.7% (inactive)
O=C1Nc2cc(C(=O)N3CCN(c4ccc(F)cc4)CC3)ccc2NC1CSCc1cccc(F)c1 (stereo unspecified) | 41.8% (inactive)
Cc1oc2c(C)c3oc(=O)c(CC(=O)N[C@@H](CC(C)C)C(=O)N[C@@H](Cc4ccccc4)C(=O)O)c(C)c3cc2c1C | 43.8% (inactive)
